# Reference: PubChem BioAssay (EPA / NIEHS)
# Active and inactive are the calls of the source. The calls were made as follows: active = hit-call score of the fitted dose curve at least 0.9, where 1 is the maximum; inactive = score below 0.9.
# Experiments:
# Settings in all cases: mRNA level, 48 h; actives raise or lower the signal
# [1] = read-out: Forkhead box O1 (FOXO1), FOXO1 (gene 2308); assay: LTEA_HepaRG_FOXO1: Life Technologies and Expression Analysis (LTEA) Assay for Forkhead box O1 (FOXO1) using HepaRG (AID 2283456)
# In short: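 Using one lot of HepaRG hepatic cells kept in 0.5% DMSO, the team applied test chemicals in duplicate, half-log dilutions from 100 uM, for 48 h. Expression, normalised to ACTB/GAPDH/POLR2A, was compared with vehicle in either direction.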
# [2] = read-out: growth arrest and DNA damage 45 (GADD45A), GADD45A (gene 1647); assay: LTEA_HepaRG_GADD45A: Life Technologies and Expression Analysis (LTEA) Assay for growth arrest and DNA damage 45 (GADD45A) using HepaRG (AID 2283458)
# In short: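 Transcript induction or loss, quantified by TaqMan qRT-PCR against three housekeeping genes, is the read-out. HepaRG cells received chemicals for 48 h across eight half-log concentrations from 100 uM in 0.5% DMSO; gain and loss fitted relative to DMSO.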
# [3] = read-out: Forkhead box O3 (FOXO3), FOXO3 (gene 2309); assay: LTEA_HepaRG_FOXO3: Life Technologies and Expression Analysis (LTEA) Assay for Forkhead box O3 (FOXO3) using HepaRG (AID 2283459)
# In short: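 Gene-expression endpoint: FOXO3 transcript level by qRT-PCR in HepaRG cultures treated 48 h with chemicals up to 100 uM (half-log, 0.5% DMSO vehicle).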
# [4] = read-out: growth arrest and DNA damage 45 (GADD45B), GADD45B (gene 4616); assay: LTEA_HepaRG_GADD45B: Life Technologies and Expression Analysis (LTEA) Assay for growth arrest and DNA damage 45 (GADD45B) using HepaRG (AID 2283461)
# In short: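 Differentiated HepaRG cells, plated 48 h then switched to serum-free induction medium, were exposed 48 h in duplicate to eight half-log concentrations from 100 uM in 0.5% DMSO; mRNA quantified by qRT-PCR, normalized to ACTB/GAPDH/POLR2A, bidirectional fit versus DMSO.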
# [5] = read-out: ABC Transporter (ABCC3), ABCC3 (gene 8714); assay: LTEA_HepaRG_ABCC3: Life Technologies and Expression Analysis (LTEA) Assay for ABC Transporter (ABCC3) using HepaRG (AID 2283462)
# In short: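 HepaRG cells in serum-free induction medium were exposed for 48 h in duplicate to 8-point half-log concentrations topping at 100 uM in 0.5% DMSO. ABCC3 mRNA was measured by qRT-PCR normalized to ACTB, GAPDH and POLR2A, with bidirectional fitting versus DMSO.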
# [6] = read-out: ABC Transporter (ABCB11), ABCB11 (gene 8647); assay: LTEA_HepaRG_ABCB11: Life Technologies and Expression Analysis (LTEA) Assay for ABC Transporter (ABCB11) using HepaRG (AID 2283463)
# In short: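 Using HepaRG cultures held in 0.5% DMSO, chemicals were tested at half-log dilutions from 100 uM for 48 h. Induction or suppression of ABCB11 mRNA, normalized to ACTB, GAPDH and POLR2A, was fitted bidirectionally against vehicle.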
# [7] = read-out: ABC Transporter (ABCC2), ABCC2 (gene 1244); assay: LTEA_HepaRG_ABCC2: Life Technologies and Expression Analysis (LTEA) Assay for ABC Transporter (ABCC2) using HepaRG (AID 2283464)
# In short: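 HepaRG cells were plated 48 h, switched to serum-free induction medium, then exposed in duplicate for 48 h to 8 concentrations (top 100 uM, half-log steps, 0.5% DMSO). ABCC2 mRNA was measured by qRT-PCR normalized to ACTB/GAPDH/POLR2A; bidirectional fitting versus DMSO.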
# [8] = read-out: Broad substrate specificity ATP-binding cassette transporter ABCG2 (Homo sapiens) (UniProt Q9UNQ0); assay: LTEA_HepaRG_ABCG2: Life Technologies and Expression Analysis (LTEA) Assay for ABC Transporter (ABCG2) using HepaRG (AID 2283465)
# In short: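 Gene expression of ABCG2 in HepaRG liver cells is quantified by qRT-PCR following 48 h exposure across an eight-point series topping at 100 uM. Values come from bidirectional fitting relative to DMSO vehicle.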
# Sequence of Broad substrate specificity ATP-binding cassette transporter ABCG2 (Homo sapiens) (Q9UNQ0 whole entry, looked up): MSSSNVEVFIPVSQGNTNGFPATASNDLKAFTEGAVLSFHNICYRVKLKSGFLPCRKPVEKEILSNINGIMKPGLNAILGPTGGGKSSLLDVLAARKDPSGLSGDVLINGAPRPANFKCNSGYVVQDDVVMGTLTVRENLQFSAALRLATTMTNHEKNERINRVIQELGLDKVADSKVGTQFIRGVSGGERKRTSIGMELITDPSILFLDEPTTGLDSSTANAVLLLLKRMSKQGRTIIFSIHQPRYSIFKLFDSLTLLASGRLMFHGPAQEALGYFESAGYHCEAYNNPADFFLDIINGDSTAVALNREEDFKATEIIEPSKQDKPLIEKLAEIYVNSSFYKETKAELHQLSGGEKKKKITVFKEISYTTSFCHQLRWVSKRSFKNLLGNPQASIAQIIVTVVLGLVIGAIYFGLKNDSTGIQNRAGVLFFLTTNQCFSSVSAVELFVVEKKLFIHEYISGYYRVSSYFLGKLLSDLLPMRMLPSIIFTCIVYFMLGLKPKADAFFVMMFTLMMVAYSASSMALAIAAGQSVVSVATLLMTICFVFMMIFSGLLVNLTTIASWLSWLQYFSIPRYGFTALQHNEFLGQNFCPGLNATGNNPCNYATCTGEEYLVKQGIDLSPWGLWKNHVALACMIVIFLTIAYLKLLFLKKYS
Structure (SMILES),outcome [1],outcome [2],outcome [3],outcome [4],outcome [5],AC50 [6],AC50 [7],AC50 [8],AC50 [1],outcome [7],outcome [6],outcome [8],AC50 [2],AC50 [4]
Clc1ccc(C(c2ccccc2Cl)C(Cl)(Cl)Cl)cc1 (stereo unspecified),inactive,inactive,inactive,inactive,inactive,72.3 µM (active),13.2 µM (active),4.48 µM (active),–,–,–,–,–,–
ClC1=C(Cl)[C@]2(Cl)[C@@H]3[C@H]4C[C@H]([C@@H]5O[C@H]45)[C@@H]3[C@@]1(Cl)C2(Cl)Cl,inactive,inactive,inactive,inactive,inactive,5.27 µM (active),2.13 µM (active),–,–,–,–,–,–,–
Oc1ccc(C(c2ccc(O)cc2)(C(F)(F)F)C(F)(F)F)cc1,–,inactive,inactive,inactive,inactive,86.6 µM (active),–,–,81 µM (active),inactive,–,–,–,–
Cc1cccc(C)c1N,inactive,inactive,inactive,inactive,inactive,–,–,–,–,inactive,inactive,–,–,–
CCOC(=O)C(O)(c1ccc(Cl)cc1)c1ccc(Cl)cc1,inactive,inactive,inactive,inactive,inactive,38.9 µM (active),–,–,–,inactive,–,–,–,–
CC(C)(c1ccccc1)c1ccc(O)cc1,inactive,inactive,inactive,inactive,inactive,76.1 µM (active),–,–,–,inactive,–,–,–,–
CCOCCOC(C)=O,inactive,inactive,inactive,inactive,inactive,–,–,–,–,inactive,inactive,inactive,–,–
C=CC(N)=O,inactive,inactive,inactive,inactive,inactive,–,–,–,–,inactive,inactive,–,–,–
Cc1cccc([N+](=O)[O-])c1,inactive,inactive,inactive,inactive,inactive,–,–,–,–,inactive,inactive,inactive,–,–
CCCCCCOC(=O)c1ccccc1C(=O)OCCCCCC,inactive,inactive,inactive,inactive,inactive,–,–,–,–,inactive,inactive,–,–,–
Nn1cnnc1,inactive,inactive,inactive,inactive,inactive,–,–,–,–,inactive,inactive,inactive,–,–
C[C@]12CCC(=O)C=C1CC[C@@H]1[C@@H]2CC[C@@]2(C)[C@H]1CC[C@]2(C)O,inactive,–,inactive,inactive,inactive,0.647 µM (active),–,–,–,inactive,–,–,45.8 µM (active),–
c1ccc(-c2ccccc2)cc1,inactive,inactive,inactive,inactive,inactive,–,–,–,–,inactive,inactive,–,–,–
O=C(N[C@H]1CN2CCC1CC2)c1cc2ccoc2cn1,inactive,inactive,inactive,inactive,inactive,–,–,–,–,inactive,inactive,inactive,–,–
C=CC(=O)NCNC(=O)C=C,inactive,inactive,inactive,–,inactive,50 µM (active),16 µM (active),–,–,–,–,–,–,50 µM (active)
CCCN(CCC)N=O,inactive,inactive,inactive,inactive,inactive,–,–,–,–,inactive,inactive,inactive,–,–
COc1ccc(O)c(C(C)(C)C)c1,inactive,inactive,inactive,inactive,inactive,–,–,–,–,inactive,inactive,inactive,–,–
